In PubChem BioAssay AID1159580 (chemical genetic matrix, 2015):
Out of some 5,500 compounds screened, about 2,000 (36%) were called active. Another 18% or so got no clear call; they are omitted. Cut-off read from the data, not from the text of the source: active = normalized growth mostly below about 0.91 (no sharp cut-off); inconclusive = no clear call, values can overlap the other calls; inactive = mostly above about 0.92. The list shows a part of the results.

Test: chemical genetic growth profiling, strain panel (AID 1159580);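 note: tested at 20 µM; growth read once vehicle control cultures reached saturation at 30 °C; 1 = growth at the plate median or of vehicle wells; lower values mean less growth of the strain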
Details: S. cerevisiae deletion strains, growth OD
[1] = locus YAL040C, strain CLN3, hits give low values
[2] = locus YCL061C, strain MRC1 (second series), hits give low values
[3] = locus YDR150W, strain NUM1, hits give low values
[4] = locus YDR363W, strain ESC2, hits give low values
[5] = locus YER002W, strain NOP16, hits give low values
[6] = locus YJR075W, strain HOC1, hits give low values
[7] = locus YMR263W, strain SAP30, hits give low values
[8] = locus YNL153C, strain GIM3, hits give low values
[9] = locus YNL175C, strain NOP13, hits give low values
[10] = locus YNL197C, strain WHI3, hits give low values
[11] = locus YNL224C, strain SQS1, hits give low values
[12] = locus YNL322C, strain KRE1, hits give low values
[13] = locus YOR083W, strain WHI5 (second series), hits give low values
[14] = locus YAL013W, strain DEP1, hits give low values
[15] = locus YPL055C, strain LGE1, hits give low values
[16] = locus YPL241C, strain CIN2, hits give low values

Measured: normalized growth

O=C(c1ccc2c(c1)OCCO2)N1CCCCC1
inactive: [1] 0.989 | [2] 0.991 | [3] 1.01 | [4] 1.06 | [5] 0.986 | locus YGR229C, strain SMI1, hits give low values 1.01 | [6] 1.03 | [7] 1 | locus YMR307W, strain GAS1, hits give low values 1.01 | [8] 0.98 | [9] 0.992 | [10] 0.976 | [11] 1 | [12] 1.02 | [13] 0.993

O=C(OCCN1CCOCC1)C1(c2ccccc2)CCCCC1
inactive: [14] 1.07 | [1] 1.01 | [2] 1 | [3] 1.01 | [4] 1 | [5] 1.01 | [9] 1.01 | [10] 0.999 | [11] 0.996 | [12] 1.01 | [13] 1 | [15] 1.02 | [16] 0.999

O=C(CCN1CCOCC1)c1ccc2c(c1)OCCO2
inactive: [14] 0.979 | locus YBR229C, strain ROT2, hits give low values 0.982 | locus YCL061C, strain MRC1, hits give low values 1.01 | locus YDL101C, strain DUN1, hits give low values 1.01 | [3] 1.01 | locus YGR078C, strain PAC10, hits give low values 0.987 | locus YHR087W, strain rtc3, hits give low values 0.988 | locus YJR043C, strain POL32, hits give low values 0.996 | [6] 1.01 | locus YLR058C, strain SHM2 (second series), hits give low values 0.989 | locus YMR219W, strain ESC1, hits give low values 0.99 | [7] 1 | [8] 1.03 | locus YNL298W, strain CLA4 (second series), hits give low values 0.852 | [12] 0.968 | [15] 0.982 | locus YPR135W, strain CTF4, hits give low values 0.737
active: locus YDL134C, strain PPH21, hits give low values 0.836 | locus YEL061C, strain CIN8, hits give low values 0.694 | locus YHR030C, strain SLT2, hits give low values 0.51 | locus YLR039C, strain RIC1, hits give low values 0.637 | locus YLR085C, strain ARP6, hits give low values 0.259 | locus YLR262C, strain YPT6, hits give low values 0.703 | locus YML094W, strain GIM5, hits give low values 0.802 | locus YNR030W, strain Alg12, hits give low values 0.787 | locus YOL006C, strain TOP1, hits give low values 0.708 | [16] 0.769
